# According to the supplement of paper PMC6555819:
# Tests used:
# Assay in all cases: PBM binding z-score (relative to random genomic background probes); higher = stronger binding; sequences stand for … in GC…GCGATTGACAGCGTAGAATGAAGG
# [1] = tested on: FXR:RXRa (NR concentration 270 nM, RXRa partner concentration 90 nM)
# Summary of the method: (§1)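 Each nuclear receptor dimer, without ligand, was incubated for 1 h on custom Agilent 4×180K protein-binding microarrays. Binding was detected with antibodies against each partner (one per run), and scanned fluorescence was regression-normalized. The binding z-scores are referenced to random human genomic background probes.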
# [2] = tested on: LXRa:RXRa (NR concentration 270 nM, RXRa partner concentration 90 nM)
# Summary of the method: as §1
# [3] = tested on: LXRa homodimer (NR concentration 270 nM)
# Summary of the method: as §1
# [4] = tested on: LXRb:RXRa (NR concentration 270 nM, RXRa partner concentration 90 nM)
# Summary of the method: as §1
# [5] = tested on: LXRb homodimer (NR concentration 270 nM)
# Summary of the method: as §1
# [6] = tested on: PPARa:RXRa (NR concentration 270 nM, RXRa partner concentration 90 nM)
# Summary of the method: as §1
# [7] = tested on: PPARg:RXRa (NR concentration 180 nM, RXRa partner concentration 90 nM)
# Summary of the method: as §1
# [8] = tested on: PPARg:RXRa 270nM:90nM, anti-RXR (NR concentration 270 nM, RXRa partner concentration 90 nM)
# Summary of the method: as §1
# [9] = tested on: PPARg:RXRa 30nM:10nM, anti-RXR (NR concentration 30 nM, RXRa partner concentration 10 nM)
# Summary of the method: as §1
# [10] = tested on: PPARg:RXRa 90nM:30nM, anti-RXR (NR concentration 90 nM, RXRa partner concentration 30 nM)
# Summary of the method: as §1
# [11] = tested on: PPARg:RXRa DBDmut IVT, anti-RXR (DBD mutation: RXRa K156A/R161A, NR concentration 270 nM, RXRa partner concentration 90 nM)
# Summary of the method: as §1
# [12] = tested on: PPARg:RXRa IVT, anti-PPARg (NR concentration 270 nM, RXRa partner concentration 90 nM)
# Summary of the method: as §1
# [13] = tested on: PPARg DBDmut IVT, anti-PPARg (DBD mutation: PPARg1 K132A/R137A, NR concentration 270 nM)
# Summary of the method: as §1
# [14] = tested on: PPARg homodimer (NR concentration 180 nM)
# Summary of the method: as §1
# [15] = tested on: PXR:RXRa (NR concentration 270 nM, RXRa partner concentration 90 nM)
# Summary of the method: as §1
# [16] = tested on: PXR homodimer (NR concentration 270 nM)
# Summary of the method: as §1
# [17] = tested on: RARa:RXR (NR concentration 270 nM, RXRa partner concentration 90 nM)
# Summary of the method: as §1
# [18] = tested on: RARa homodimer (NR concentration 270 nM)
# Summary of the method: as §1
# [19] = tested on: RARb:RXRa (NR concentration 270 nM, RXRa partner concentration 90 nM)
# Summary of the method: as §1
Sequence,PBM binding z-score [1],PBM binding z-score [2],PBM binding z-score [3],PBM binding z-score [4],PBM binding z-score [5],PBM binding z-score [6],PBM binding z-score [7],PBM binding z-score [8],PBM binding z-score [9],PBM binding z-score [10],PBM binding z-score [11],PBM binding z-score [12],PBM binding z-score [13],PBM binding z-score [14],PBM binding z-score [15],PBM binding z-score [16],PBM binding z-score [17],PBM binding z-score [18],PBM binding z-score [19]
CGAACTAGGTCACCAGGACAGTCAAGAGGTTGGA,4.17,2.7,0.267,1.86,-0.431,5.16,8.84,6.8,4.63,6.37,8.33,8.73,2.35,2.43,1.51,0.0182,2.72,0.536,4.28
CGAACTAGTTCAAAGGACAGTGAAAGGCGACGTA,-0.112,-0.0127,-0.428,-0.231,-0.842,1.62,2.23,3.51,1.75,3.25,0.0129,0.499,-0.185,0.158,0.27,0.322,0.253,0.148,1.91
CGAACTAGGTCAAAGAACAGTGAAAGGCGACGTA,3.3,1.96,-0.252,1.43,-0.259,4.66,8.35,7.08,5.63,7.35,7.89,8.03,1.2,0.602,0.752,-0.206,1.51,-0.184,3.58
ATATGTAGGTTAGGGTCATTCCGAAAGTAGGGAA,4.95,3.68,1.27,4.26,1.53,5.69,7.77,6.58,4.22,6.26,6.18,6.86,1.28,2.67,4.29,1.79,4.8,1.82,3.43
ATATGTAGGTTAGGGTCATTCAGAAAGTAGGGAA,5.09,4.43,1.52,4.66,1.62,5.61,7.97,6.68,4.41,6.43,6.61,6.95,3.49,3.86,4.66,2.12,5.52,2.73,3.34
CGAACTAGGTCAATGGACAGTGAAAGGCGACGTA,3.01,1.85,-0.266,1.17,-0.604,4.39,6.92,6.17,3.76,5.61,7.65,7.92,4.35,2.53,0.477,-0.177,1.18,0.235,3.51
ATATGTAGGTTAGGTTCATTCAGAAAGTAGGGAA,1.59,2.28,0.871,2.34,1.28,4.1,4.93,4.37,2.49,4.03,6.23,5.61,2.4,1.77,2.89,2.26,2.24,1.68,1.5
CGAACTAGGTCAAAGGACAGTGAGAGGCGACGTA,4.2,2.38,-0.449,1.41,-0.441,5.65,10.3,8.86,8,9.29,7.99,8.52,1.52,1.96,0.82,-0.246,2.11,0.479,3.81
CGAACTAGGCCACCAGGACAGTGAAGAGGTTGGA,-0.158,-0.638,-0.662,-0.868,-0.94,1.98,3.12,2.28,0.382,1.23,6.89,6.5,-0.0856,-0.263,-0.874,-0.217,-0.512,-0.684,0.821
CGAACTCGGTCACCAGGACAGTGAAGAGGTTGGA,0.841,0.683,0.119,-0.176,-1.17,1.76,1.91,1.64,-0.104,0.606,4.23,3.87,-0.647,0.233,0.0316,-0.302,0.493,-0.227,2.69
CGAACAAGGTCAAAGGACAGTGAAAGGCGACGTA,7.69,5.16,0.368,4.24,0.892,6.01,7.72,6.93,4.75,6.72,3.85,5.39,1.79,2.54,4,0.956,4.62,0.893,4.98
ATATGAAGGTTAGGGTCATTCAGAAAGTAGGGAA,5.27,4.18,1.26,4.52,1.7,5.23,4,4.02,1.82,2.87,1.38,2.78,1.79,3.99,4.59,2.32,5.28,2.29,3.66
CGAACTAGGTCAAAGGACAGCGAAAGGCGACGTA,4.22,2.78,-0.185,1.94,-0.366,5.76,10.8,8.88,9.93,10.3,8.31,8.46,0.805,1.59,1.22,-0.642,2.66,0.165,3.93
CGAAATAGGTCAAAGGACAGTGAAAGGCGACGTA,6.11,4.45,0.474,3.47,0.71,5.96,9.28,8.26,7.99,8.72,7.36,7.35,0.994,2.41,2.34,-0.0747,3.92,0.491,4.49
CGAACTAGGTCACCAAGACAGTGAAGAGGTTGGA,3.75,1.93,-0.0683,1.32,-0.272,5.11,8.16,6.46,4.53,6.57,7.83,8.54,0.905,1.16,1.14,-0.2,1.99,0.703,4.07
ATATGTAGGTTAGGGTCATTTAGAAAGTAGGGAA,4.85,3.93,1.62,4.59,1.67,5.67,7.69,6.54,4.42,6.23,6.56,6.66,2.64,3.47,4.23,1.89,4.82,1.85,3.33
CGAACTAGGTCCCCAGGACAGTGAAGAGGTTGGA,-0.407,-0.759,-0.417,-0.926,-1.3,0.171,0.418,0.762,-0.453,0.0759,3.03,2.5,-1.06,-0.774,-0.741,-0.316,-0.649,-0.996,0.0236
CGAACTCGGTCAAAGGACAGTGAAAGGCGACGTA,0.719,0.857,-0.21,-0.0802,-0.824,2.68,5.06,5.39,3.97,5.3,2.71,3.18,-0.87,0.102,-0.0185,-0.567,0.43,-0.278,2.56
CGAACTAGGTCACCACGACAGTGAAGAGGTTGGA,4.13,2.41,0.318,1.87,-0.171,5.18,8.44,7.14,4.87,6.86,8.39,9,4.26,2.32,1.46,-0.289,2.78,0.591,4.21
CGAACTAGGACAAAGGACAGTGAAAGGCGACGTA,-0.156,-0.553,-0.411,-0.765,-0.967,2.45,5.34,5.78,3.93,5.64,4.53,4.05,-0.402,0.327,-0.405,-0.257,-0.272,-0.328,1.12
CGAACTAGGTCAAAGGACCGTGAAAGGCGACGTA,3.56,2.39,0.0544,1.48,-0.478,4.99,8.12,6.9,5.98,7.29,7.75,8.21,0.0403,0.811,0.907,-0.51,1.44,-0.512,3.69
CGAACTAGGTCACCAGAACAGTGAAGAGGTTGGA,3.61,2.14,-0.204,1.65,-0.116,5.2,8.46,6.91,5.08,6.61,8.55,8.85,1.39,1.64,1.29,-0.143,2.45,0.0997,4.2
CGAACTAGGTCAAAGGACAGGGAAAGGCGACGTA,4.04,2.31,-0.139,1.77,-0.371,5.35,10.4,8.79,8.45,9.16,7.68,8.19,4.37,2.31,0.895,-0.253,2.37,0.0193,3.9
CGAACTAGGTGAAAGGACAGTGAAAGGCGACGTA,-0.276,-0.418,-0.4,-0.115,-0.863,4.46,8.84,7.7,6.77,8.31,7.36,7.28,1.83,1.93,-0.398,-0.114,-0.0573,-0.695,1.54
ATTTGTAGGTTAGGGTCATTCAGAAAGTAGGGAA,5.22,4.68,2.51,4.9,3.24,5.52,6.37,5.83,3.41,5.27,5.45,5.62,3.63,4.01,4.55,3.09,5.22,4.03,3.86
CGAACTAGGTCACCAGGACAGTGCAGAGGTTGGA,4.04,2.7,0.199,1.76,-0.667,5.21,8.59,6.83,4.82,6.44,8.28,8.75,0.713,2.02,1.73,0.15,2.58,0.578,4.14
ATCTGTAGGTTAGGGTCATTCAGAAAGTAGGGAA,4.95,4.18,1.54,4.44,2.08,4.99,4.27,4.32,2.09,3.76,2.86,3.74,2.08,3.23,4.42,2.1,5.21,2.2,3.58
CGAACTAGGTCTCCAGGACAGTGAAGAGGTTGGA,-0.128,-0.769,-0.494,-0.832,-1.01,0.539,0.908,0.999,-0.187,0.153,4.77,4.03,-0.626,0.0186,-0.409,-0.39,-0.238,-0.356,0.216
CGAACCAGGTCAAAGGACAGTGAAAGGCGACGTA,5.18,3.73,0.284,2.63,-0.254,5.27,7.61,7.03,4.9,6.76,4.57,5.82,0.805,1.1,2.07,0.537,2.82,0.116,3.86
CGAACTAGGTCACTAGGACAGTGAAGAGGTTGGA,2.63,1.57,-0.199,0.869,-0.496,4.78,8.29,6.68,3.9,6.28,7.81,8.81,2.32,1.48,0.625,0.00587,1.68,0.195,3.62
